Bioassay records as filed in PubChem.
The list is not random: actives were taken first. Their share in the collection is about 12%.
Cl transport mod: KCC2 cotransporter modulators, thallium flux, primary screen, cell-based, HEK293 KCC2, FluoZin-2 fluorescence, MLSMR | KCC2 cells, thallium flux FluoZin-2 fluorescence | 190,000 tested, 2.2% active | Solute carrier family 12 member 5 (Homo sapiens), Q9H2X9 | B-score of Tl+ flux slope (higher = more flux/activation; lower = inhibition) at 10 µM;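 active = thallium flux slope and its plate-corrected score both differing from the plate sample mean at a set confidence after two filtering rounds, in either direction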;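 also: slope of fluorescence scaled to starting intensity during 10 to 20 s after thallium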
Target sequence (Q9H2X9 whole entry, looked up): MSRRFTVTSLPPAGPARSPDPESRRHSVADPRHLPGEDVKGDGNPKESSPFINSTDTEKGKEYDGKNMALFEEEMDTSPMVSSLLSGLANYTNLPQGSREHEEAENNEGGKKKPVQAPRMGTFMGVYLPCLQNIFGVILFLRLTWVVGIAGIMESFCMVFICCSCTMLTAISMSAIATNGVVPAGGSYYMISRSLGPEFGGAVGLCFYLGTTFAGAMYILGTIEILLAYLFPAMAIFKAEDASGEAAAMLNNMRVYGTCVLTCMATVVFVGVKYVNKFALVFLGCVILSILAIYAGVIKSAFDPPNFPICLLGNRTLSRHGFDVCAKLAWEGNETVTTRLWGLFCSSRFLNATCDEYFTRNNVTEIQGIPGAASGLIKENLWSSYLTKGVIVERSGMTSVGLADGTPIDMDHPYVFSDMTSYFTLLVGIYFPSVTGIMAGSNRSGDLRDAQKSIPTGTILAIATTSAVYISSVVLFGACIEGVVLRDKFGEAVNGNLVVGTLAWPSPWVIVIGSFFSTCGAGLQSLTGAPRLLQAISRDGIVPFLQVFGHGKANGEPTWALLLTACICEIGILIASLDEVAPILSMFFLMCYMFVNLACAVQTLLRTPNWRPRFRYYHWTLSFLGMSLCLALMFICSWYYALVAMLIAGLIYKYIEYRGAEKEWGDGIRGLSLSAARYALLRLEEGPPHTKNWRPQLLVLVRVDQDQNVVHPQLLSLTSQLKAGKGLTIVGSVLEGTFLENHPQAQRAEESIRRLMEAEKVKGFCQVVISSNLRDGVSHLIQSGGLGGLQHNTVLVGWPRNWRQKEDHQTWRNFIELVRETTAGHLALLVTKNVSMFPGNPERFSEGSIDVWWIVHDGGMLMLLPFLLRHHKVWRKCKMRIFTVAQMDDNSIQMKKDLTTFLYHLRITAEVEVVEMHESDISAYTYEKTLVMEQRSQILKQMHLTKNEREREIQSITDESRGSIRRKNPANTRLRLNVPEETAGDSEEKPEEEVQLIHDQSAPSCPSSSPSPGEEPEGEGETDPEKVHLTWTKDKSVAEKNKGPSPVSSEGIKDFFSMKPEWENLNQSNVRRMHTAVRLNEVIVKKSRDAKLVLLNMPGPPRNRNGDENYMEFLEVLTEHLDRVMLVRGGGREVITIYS
Lmaj promast: Leishmania major promastigote growth inhibition, primary screen. inhibition, % at 10 µM. 200,000 tested, 9% active. Leishmania major promastigotes, resazurin fluorescence viability; in the data active = inhibition above about 50%;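 also: promastigotes grown with compound for 44 hours at 28 °C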
ROMK primary: ROMK potassium channel modulators, primary screen, cell-based, thallium flux, MLSMR library; B-score at 10 µM; 130,000 tested, 2% active; Tet-inducible ROMK, thallium flux fluorescence; actives lie on both sides; ATP-sensitive inward rectifier potassium channel 1 (Homo sapiens), P48048;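 active = signal ratio slope over the read window, or its plate-corrected B-score, at least 3 SD from the plate mean, either direction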;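 also: B-score of the F/F0 ratio slope over 7 to 12 s after thallium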
m-calpain inh: inhibitors of pig calpain II, primary screen, biochemical, fluorogenic peptide substrate, 1536-well | purified calpain II, 30 min | inhibition, % at 16 µM | 220,000 tested, 0.37% active;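 active = inhibition above about 50%, limit read from the data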
WT yeast gro inh: growth inhibition of WT strain, primary screen, mitochondrial fusion inhibitor project, WT and mutant strains, chemical genetic | AID 1362, 2008 | mitochondrial fusion phenotypic screen | 190,000 tested, 2.1% active | inhibition, % at 10 µM; in the data active = inhibition above about 58%; tested in S. cerevisiae
* marks the source's active call; other numbers are inactive results; i = inactive; x = no result given.

SMILES	Cl transport mod	Lmaj promast	ROMK primary	m-calpain inh	WT yeast gro inh
NC(N)=N/N=C/c1cccc(Cl)c1Cl	x	100*	-0.25	-16	33
Cc1ccc(-c2csc(=S)n2CC(=O)OCC(=O)NCc2ccc(F)cc2)cc1	-0.14	11	-0.46	1	-5
COc1ccccc1NC(CC(=O)c1ccccc1)C(=O)OCC(=O)c1ccc(C)c(C)c1 (stereo not given)	-0.021	17	x	5	3
C=CCNc1nc(N(c2ccccc2)c2ccccc2)nc(-n2ccnc2)n1	0.014	55*	0.3	-4	16
Cc1ccc(C(=O)N/C(=C/C=C\c2ccccc2)C(=O)NCc2ccco2)cc1	-3.5	42	x	-12	-4
COc1ccccc1NC(=O)C1=C(C)Nc2ncnn2C1c1ccccc1C (stereo not given)	x	9	-0.18	-3	-6
O=C(Nc1cc(Br)ccc1O)c1cnn2c(C(F)F)cc(C3CC3)nc12	-0.75	51*	-0.56	6	17
COc1cc(Br)c(CCNC(=O)c2ccco2)cc1OC	0.44	2	x	-12	-4
O=C(CSc1nc(-c2ccc(F)cc2)nc2ccc(F)cc12)Nc1cccc(C(=O)O)c1	-0.62	-3	0.18	-37	7
CCOC(=O)C(NC(C)=O)C(OC(C)=O)c1cccc(N(CCO)CCO)c1 (stereo not given)	0.14	-6	1.2	-19	-7
CCN(CC)CCNC(=O)Cn1nc(Cc2ccccc2)c2ccccc2c1=O	x	1	0.045	0	60*
COc1ccc(-c2noc(C3CCCN(C(=O)c4ccccc4OC)C3)n2)cc1OC (stereo not given)	-0.4	11	0.29	-14	46
Cc1ccc(OCC(=O)Nc2ccc3c(c2)OCCO3)cc1C	-1	1	0.016	11	9
COc1ccc(CNC(=O)[C@H](C)[C@@H]2C[C@@]2(C)[C@@H](NC(=O)OCc2ccccc2)c2ccccc2)cc1OC	-0.72	19	-0.67	-1	69*
C=C(C)C1CC=C(C)/C(=N/NC(=O)c2ccc(NC(=O)CC)cc2)C1 (stereo not given)	-0.63	99*	0.65	0	11
CCCc1cc(=O)[nH]c(-n2[nH]c3c(c2=O)CCCC3)n1	x	94*	x	0	-3
O=C(CCOc1ccc(F)cc1)Nc1nccs1	-0.052	x	x	-2	x
O=C(CNC(=O)c1ccccc1)OCc1cccc([N+](=O)[O-])c1	-0.063	56*	-0.73	21	3
CCN1c2ccccc2N(C)C1(C)c1ccccc1 (stereo not given)	0.83	99*	0.58	37	33
CCOC(=O)C1(C)NC(c2cccs2)C2C(=O)N(c3ccc(OC)cc3)C(=O)C21 (stereo not given)	-0.86	-3	0.16	-13	-5
CCN1CCN(c2ccc(NC(=O)CCc3c(C)nc4c(-c5ccccc5)c(C)nn4c3C)cc2)CC1	-0.0089	100*	x	-10	-7
c1cncc(-c2nc3ccccc3s2)c1	-0.036	x	x	13	x
COc1cccc2cc(C(=O)NNC(=O)c3ccc(Br)cc3)c(=O)oc12	-0.22	-8	1.1	43	10
Cc1ccc(Sc2ccc(CN3CCCC3)cc2[N+](=O)[O-])cc1	-0.00027	82*	-1.6	14	46
Cc1ccccc1NC(=O)CSc1n[nH]c(-c2ccco2)n1	-0.86	-3	0.41	19	12
SMILES	Cl transport mod	Lmaj promast	ROMK primary	m-calpain inh	WT yeast gro inh
CC(C)Cn1c(N)c(C(=O)COC(=O)c2ccc([N+](=O)[O-])o2)c(=O)n(C)c1=O	-0.26	88*	-1	1	0
Cc1cccnc1NC(=O)Cn1nc(C)c([N+](=O)[O-])c1C	2	-5	0.31	-1	-3
Nc1nc(CCl)nc(Nc2cccc3ccccc23)n1	-1.8	x	x	7	x
CN(C)c1ccc(C(=O)c2ccc(N(C)C)c3ccccc23)cc1	-0.23	19	1.9	5	61*
CCOC(=O)Nc1ccc2c(CN3CCN(S(=O)(=O)c4ccccc4)CC3)cc(=O)oc2c1	-2	100*	x	-138	-1
Cc1onc(-c2c(Cl)cccc2Cl)c1C(=O)Nc1ccc(Cl)cn1	-0.017	x	-0.3	23	x
CCc1nc(SCc2nc3ccccc3[nH]2)c2oc3ccccc3c2n1	x	24	-0.49	11	74*
CCOC(=O)C1CN(S(=O)(=O)c2ccccc2)C1	x	-4	x	-15	-2
O=C(CSc1nc2ccccc2c(=O)n1Cc1ccco1)N1CCCCCC1	-1.6	79*	-2	11	3
CCCCCCc1cc2cc(C(N)=O)c(=N)oc2cc1O	i	45	x	i	82*
COc1ccc(CCn2c(N)c(C#N)c3nc4ccccc4nc32)cc1OC	-1.2	91*	x	-89	-3
COc1ccccc1NC(=O)N(Cc1cccs1)Cc1cc2cc3c(cc2[nH]c1=O)OCO3	0.7	7	-0.013	-13	1
